{
  "source": "PubChem BioAssay AID2289",
  "about": "(National Center for Advancing Translational Sciences (NCATS), 2010)",
  "note": "Several values for one entry are separate records, joined by “and”; a condition that tells them apart may be missing. Equal values may be shown once. Out of some 340,000 compounds screened, about 3,300 (0.97%) were called active. Another 9% or so got no clear call; they are omitted. The call rests on the fitted dose curve; in most records, active means well fitted inhibition curve with a large enough effect; inconclusive means small, poorly fitted or top-dose-only effect, or effect the other way; inactive means flat fitted curve, though single readings scatter. This is one part of the list.",
  "data": [
    {"assay": "qHTS Assay for Modulators of miRNAs and/or Inhibitors of miR-21; further: potency means the concentration at half of the fitted maximal effect; nearly all actives have a fitted effect of over 55% in size", "conditions": "HeLa miR-21-FLuc reporter, luciferase luminescence, 48 h; actives lower the signal", "outline": "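Luminescence from a firefly luciferase reporter carrying a miR-21 binding site downstream, stably expressed under a CMV promoter in HeLa cells that make miR-21 endogenously, reports miRNA modulation after 48 h compound exposure up to approximately 40uM final.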", "values": [
      {"molecule": "Cc1cc(O)c(C2=Nc3ccccc3SC(c3ccc(Cl)cc3)C2)c(=O)o1", "note": "(stereo not drawn)", "Potency": "1.65 µM (active)"},
      {"molecule": "Cc1ccc2c3c([nH]c2c1C)-c1nonc1CC3", "Potency": "7.36 µM (active)"},
      {"molecule": "Cc1ccc(-n2c(C)cc(/C=C3\\SC(=O)NC3=O)c2C)cc1", "Potency": "1.47 µM (active)"},
      {"molecule": "O=C1NC(=S)N/C1=C\\c1ccc(N2CCOCC2)cc1", "Potency": "13.1 µM (active)"},
      {"molecule": "COc1ccc(-n2c(C)cc(/C=C3\\SC(=O)NC3=O)c2C)cc1", "Potency": "5.85 µM (active)"},
      {"molecule": "Cc1cc(N2CCOCC2)ccc1/C=C1/SC(=O)NC1=O", "Potency": "4.65 µM (active)"},
      {"molecule": "Cc1ccc(/C=N/NC(=O)CSc2nc3ccccc3o2)cc1", "Potency": "11.7 µM (active)"},
      {"molecule": "CCOc1cccc2cc(-c3csc(NC(=O)CCC(=O)NCCCN4CCC(C)CC4)n3)c(=O)oc12", "Potency": "1.17 µM (active)"},
      {"molecule": "CN(C)c1oc(/C=C/c2ccccc2)nc1C#N", "Potency": "5.85 µM (active)"},
      {"molecule": "COc1ccccc1/C=C/c1nc(C#N)c(N(C)C)o1", "Potency": "927 nM (active) and 1.65 µM (active)"},
      {"molecule": "CCOc1ccc(/C=C/c2nc(C#N)c(N(C)C)o2)cc1", "Potency": "0.329 µM (active)"},
      {"molecule": "COc1ccc(Nc2oc(/C=C/c3ccccc3OC)nc2C#N)cc1", "Potency": "13.1 µM (active)"},
      {"molecule": "CCCCN1C(=O)/C(=C/C=C2\\SCCN2C)SC1=S", "Potency": "5.21 µM (active)"},
      {"molecule": "CN1C(=O)/C(=C/C=C2\\SCCN2C)SC1=S", "Potency": "0.464 µM (active)"},
      {"molecule": "CCN1C(=O)/C(=C/C=C2/SCCN2C)SC1=S", "Potency": "0.185 µM (active)"},
      {"molecule": "Cc1nc(NC(=O)c2cc3c(s2)CCCCC3)sc1C(=O)N(C)C", "Potency": "7.36 µM (active)"},
      {"molecule": "Fc1cccc(C2NN=C(c3ccccc3)S2)c1", "note": "(stereo not drawn)", "Potency": "0.585 µM (active)"},
      {"molecule": "O=C1NN(c2ccccc2)C(=O)/C1=C/c1coc2ccccc2c1=O", "Potency": "4.65 µM (active)"},
      {"molecule": "CC1CCCCN1Cc1c(O)ccc2c(=O)c(-c3ccc(Cl)cc3)coc12", "note": "(stereo not drawn)", "Potency": "18.5 µM (active)"},
      {"molecule": "COc1ccc(-c2cc(COc3ccccc3)on2)cc1", "Potency": "9.27 µM (active)"},
      {"molecule": "Fc1ccc(OCc2cc(-c3ccccc3)no2)cc1", "Potency": "4.14 µM (active)"},
      {"molecule": "CCCCNC(=O)c1nnn(-c2ccccc2)c1N", "Potency": "16.5 µM (active)"},
      {"molecule": "C#CCN1C(=O)S/C(=C\\c2ccc(-c3ccc(C(=O)O)cc3C)o2)C1=O", "Potency": "3.29 µM (active)"},
      {"molecule": "COC(=O)C(C)N1C(=O)S/C(=C\\c2ccc(-c3ccc(C(=O)O)cc3C)o2)C1=O", "note": "(stereo not drawn)", "Potency": "6.56 µM (active)"},
      {"molecule": "CCN=C1S/C(=C\\c2ccc(-c3cccc(C(=O)O)c3)o2)C(=O)N1CC", "Potency": "0.656 µM (active)"},
      {"molecule": "CC(C)N1C(=O)S/C(=C\\c2ccc(-c3ccc(Cl)c(C(=O)O)c3)o2)C1=O", "Potency": "0.293 µM (active)"},
      {"molecule": "COc1ccc(OC)c2c(N3CC(C)OC(C)C3)cc(C(F)(F)F)nc12", "note": "(stereo not drawn)", "Potency": "6.56 µM (active)"},
      {"molecule": "O=C(Nc1ccccn1)c1sc2cccc(F)c2c1Cl", "Potency": "0.165 µM (active)"},
      {"molecule": "Brc1cc(Br)c2nc(-c3ccc(N4CCOCC4)cc3)ccc2c1", "Potency": "14.7 µM (active)"},
      {"molecule": "N#C/C(=C\\c1cccnc1)c1nc2c(s1)CCCC2", "Potency": "2.61 µM (active)"},
      {"molecule": "CCc1ccc(NC(=O)CSc2nncn2-c2cccnc2)cc1", "Potency": "16.5 µM (active)"},
      {"molecule": "CCc1ccc(NC(=O)CSc2ccc3nc(-c4ccc(OC)cc4)cn3n2)cc1", "Potency": "0.736 µM (active)"},
      {"molecule": "Cc1cc(NC(=O)CCSc2ccccc2)ccc1Br", "Potency": "16.5 µM (active)"},
      {"molecule": "CCc1ccc(NC(=O)CSc2ccccn2)cc1", "Potency": "10.4 µM (active)"},
      {"molecule": "Cc1ccc(NC(=O)CCSc2ccccn2)cc1", "Potency": "4.14 µM (active)"},
      {"molecule": "Cc1cc(OCC(=O)N2CCCCCC2)ccc1[N+](=O)[O-]", "Potency": "5.85 µM (active)"},
      {"molecule": "Cc1ccc(NC(=O)c2sccc2C)cc1[N+](=O)[O-]", "Potency": "4.14 µM (active)"},
      {"molecule": "O=C(CCc1ccccc1)Nc1ccccc1[N+](=O)[O-]", "Potency": "14.7 µM (active)"},
      {"molecule": "O=C(Nc1ccccn1)Nc1ccccc1[N+](=O)[O-]", "Potency": "9.27 µM (active)"},
      {"molecule": "O=C(NC(=S)Nc1ccccc1[N+](=O)[O-])c1ccccc1", "Potency": "9.27 µM (active)"},
      {"molecule": "Cc1ccc(NC(=O)c2ccc(C(C)(C)C)cc2)cc1[N+](=O)[O-]", "Potency": "5.21 µM (active)"},
      {"molecule": "Cc1ccc(NC(=O)C2C3CCCCC32)cc1[N+](=O)[O-]", "note": "(stereo not drawn)", "Potency": "13.1 µM (active)"},
      {"molecule": "CC(C)COc1ccc(C(=O)Nc2ccccc2[N+](=O)[O-])cc1", "Potency": "8.26 µM (active)"},
      {"molecule": "Cc1cc(NC(=O)c2ccccc2[N+](=O)[O-])ccc1Br", "Potency": "7.36 µM (active)"},
      {"molecule": "CC(C)(C)c1ccc(NC(=O)c2ccccc2)c([N+](=O)[O-])c1", "Potency": "0.736 µM (active)"},
      {"molecule": "CC(C)(C)c1ccc(C(=O)Nc2ccc([N+](=O)[O-])cn2)cc1", "Potency": "0.464 µM (active)"},
      {"molecule": "O=C(Nc1ccccn1)c1cc2cc([N+](=O)[O-])ccc2s1", "Potency": "0.826 µM (active)"},
      {"molecule": "CC(C)(C)c1cc(NC(=O)c2cccc([N+](=O)[O-])c2)no1", "Potency": "1.47 µM (active)"},
      {"molecule": "Clc1ccc(-c2noc(CN3CCOCC3)n2)cc1", "Potency": "16.5 µM (active)"},
      {"molecule": "COc1cccc(OC)c1OCCCOc1cccc2cccnc12", "Potency": "7.36 µM (active)"},
      {"molecule": "O=[N+]([O-])c1ccccc1OCCCOc1cccc2cccnc12", "Potency": "5.21 µM (active)"},
      {"molecule": "c1ccc(OCCOc2cccc3cccnc23)cc1", "Potency": "13.1 µM (active)"},
      {"molecule": "Brc1ccccc1OCCOc1cccc2cccnc12", "Potency": "11.7 µM (active)"},
      {"molecule": "CC(C)Sc1nc(SCC(=O)O)c2c3c(sc2n1)COC(C)(C)C3", "Potency": "9.27 µM (active)"},
      {"molecule": "COCCCNC(=O)C1CCN(C(=O)c2oc3cc4sc(N(C)C)nc4cc3c2C)CC1", "Potency": "14.7 µM (active)"},
      {"molecule": "Cc1ccccc1NC(=S)c1ccc2ccccc2n1", "Potency": "7.36 µM (active)"},
      {"molecule": "Cc1ccc(C)c(NC(=S)c2ccc3ccccc3n2)c1", "Potency": "1.65 µM (active)"},
      {"molecule": "N/C(=N\\OC(=O)COc1ccc2ccccc2c1Br)c1ccccn1", "Potency": "7.36 µM (active)"},
      {"molecule": "N/C(=N\\OC(=O)COc1ccc2ccccc2c1Br)c1ccncc1", "Potency": "16.5 µM (active)"},
      {"molecule": "CCOC(=O)c1c(NC(=O)CN2CCN(C)CC2)sc(C(=O)Nc2ccccc2)c1C", "Potency": "18.5 µM (active)"},
      {"molecule": "COc1cc(/C=N/NS(=O)(=O)c2ccc(C)cc2)ccc1OCc1cccc(C(=O)O)c1", "Potency": "0.464 µM (active)"},
      {"molecule": "COc1cc(/C=N/NS(=O)(=O)c2ccc3ccccc3c2)ccc1OCc1ccc(C(=O)O)cc1", "Potency": "0.414 µM (active)"},
      {"molecule": "Cc1cc(SCC(=O)Nc2nsc(-c3ccc(C(C)(C)C)cc3)n2)nc2ccccc12", "Potency": "2.33 µM (active)"}
    ]}
  ]
}
